The campaign covered roughly 52,000 sequences. About 210 (0.4%) were called active. Shown is part of a subset that was picked to be rich in actives. A number with no mark means an inactive call.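 The calls were made as follows: active = gene whose silencing raises cell survival under the drug, median off-target-corrected z-score across its silencing RNAs 2 or more; inactive = the rest.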
test: Resistance to Poly (ADP-Ribose) Polymerase inhibitor: Gene Identification via Genome-wide siRNA Screen; conditions: mouse BRCA2 R2336H ES cells, olaparib, CellTiter-Glo viability; stronger effect = higher value
Method in brief: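 Mouse BRCA2 R2336H ES cells were reverse-transfected with siRNA (20 nM final), treated at 48 h with 500 nM olaparib, and read by CellTiter-Glo after 72 h. Scores: MAD-based z per siRNA, median per gene, seed off-target correction.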

Going from GGAUUCGAUUCUUCCAAAATT against Peli2 to “AUUCUGAACACUCCUCGGATT against C630041L24Rik”, the z-score rises from -1.02 to -0.69.

Going from GGAACUGCUUACGAAAUACTT against Lama4 to GGAUGCUACGUUCUGCUAGTT against Bcat2, the z-score falls from -0.374 to -0.76.

Compared with “GCCCUCAGGUGGUUCUUAATT against C030036P15Rik”, GCUAUUAUUGCAAUGUCAGTT against Trim38 is higher in z-score: -1.76 for the first, -0.00296 for the second.

First: GGCUGAAGCAGUCUGUUGCTT against Rpp14
Second: GGCUGUUUGUGGUAUAGGUTT against Lrrc3
The z-score of the first is lower: -0.655 for the first, 1.52 for the second.

Compared with GGCAACUUUGUUAUAUACATT against Sh2bp1, “CCUCAGAUUUCAACCAUAGTT against 2700087I09Rik” is higher in z-score: -0.76 for the first, 1.64 for the second.

Compared with “CCAUGACAUUUCCUAAGUUTT against B130022O04Rik”, GCUUCUAAUUGGAGAUUGCTT against Ngfrap1 is higher in z-score: -2.2 for the first, 1.44 for the second.

First: CCAGUUACGUUAAAAGCUUTT against D1Bwg0491e
Second: GGGAGAAUUACCAAGAUCUTT against Elac1
The z-score of the first is lower: 0.00475 for the first, 2.5 for the second.

Going from GCCCUAGAUCAGGAGAUCATT against Rps17 to “GGAUGUCCCACUGCUUUACTT against 5730466C23Rik”, the z-score rises from -2.58 to -0.562.

First: GCACUAGUUCUCAAUUUAATT against Antxr1
Second: GGCCCAUUUUGGUGUGCAUTT against Hyal3
The z-score of the first is higher: 0.317 for the first, -0.6 for the second.

Compared with GGUGCCUAAUGGAUAAGAATT against Thrap2, GGAAACCAGACUUUCCCUATT against V1ra5 is lower in z-score: 0.923 for the first, -0.806 for the second.

Compared with GGACCAGGUUCACUUCCCUTT against Ovol1, GCAGAUCUCUUACGUCAUCTT against Adam9 is higher in z-score: 0.343 for the first, 0.749 for the second.

Going from GGAAAGUGGUUUUGUCCACTT against Ing5 to GGUCACGUGCAGUUAUAUCTT against Rab32, the z-score falls from 1.74 to 0.0398.

Going from GGCCUAAAUUGACAAACUUTT against Mgea5 to “GGAAACUUCUGCACUUGGGTT against 4930474M22Rik”, the z-score rises from 0.366 to 1.02.

Compared with GCUGUCUGAUUCUGAGGUGTT against Slc6a1, GGUGACAAUAAAAUGGUGATT against Fabp1 is higher in z-score: -0.947 for the first, 0.496 for the second.

First: GGUCAUGGUCUGAGAUUCUTT against Txnl4
Second: GCAAGGUGCACCUAAAGCATT against Egr4
The z-score of the first is higher: 0.353 for the first, -2.04 for the second.

Compared with GGACAAGAACUACAUUGAGTT against Eefsec, “GGACUUUUGGAUAACUUAGTT against 1200008A14Rik” is lower in z-score: 2.12 for the first, -0.788 for the second.

First: GGAUAUUCUUCCAGUCUUUTT against MGC118154
Second: CAAACCCAUGUUCUAAAUGTT against Oog3
The z-score of the first is lower: -1.48 for the first, 0.339 for the second.

Compared with “GGAGGUUUUGAUGGACUGUTT against 2610528H13Rik”, “CCUUGUACCCAGUAAAGUCTT against 2310007B03Rik” is lower in z-score: -0.424 for the first, -2.34 for the second.

Going from “GGAUUGAGCUACAAGAAUATT against E330016A19Rik” to CGGACUCCUGACAUUAUAATT against Cd33, the z-score rises from -0.0566 to 0.735.

Going from GGAUUCACGUAAGAUUGACTT against Prlpb to “GCCAACUCAGUUUUGAAUGTT against 4930404J24Rik”, the z-score falls from 1.33 to -0.142.

Going from GGUGUUCGGUGUCCUGGAATT against Pctp to UGAAGUCUAAUCAGAGCACTT against Olfr50, the z-score falls from -1.75 to -2.01.

First: GGAAUGCCGGAUUGCUCACTT against BC008163
Second: GGUCAUACACUUCUGCACATT against C330006K01Rik
The z-score of the first is lower: 1.25 for the first, 1.27 for the second.

Compared with GGAGGAGUUGCACCUCAUCTT against Pctk3, GCUACGGAACAAUCACAGCTT against Jarid1d is lower in z-score: 0.655 for the first, 0.15 for the second.

Going from GGAAAGAAAAAAGAUGGUCTT against Riok1 to AUGUGAUAGUGCCCAGCCUTT against Olfr884, the z-score rises from -1.05 to 1.48.

Compared with GGAAGAAAUAGAUGAGAAUTT against Tnmd, CGUUGAUUUCCAAAGCUGUTT against Kcnc2 is lower in z-score: 0.737 for the first, 0.168 for the second.

Going from GGAACAUUACCAUCAAGCUTT against Eif2s3x to GGAAGUGUUUGAUGUCUUATT against Stk4, the z-score rises from -2.52 to -1.1.

GGGAGUUUAUUCAAAAGUGTT against Nrbp gave a z-score of 0.522.

For GGUCUUAGAAGAUUUUUCUTT against Adam21, the z-score was 2.43 (active).
For GGAGAAACUGAUGACAGUGTT against Plcb3, the z-score was 1.47 (active).
With GCUACGAGAGGUCAUUUCCTT against Chrnb1 the z-score was 2.48 (active).
For GGAAAAGAUACGGAAGAUUTT against Acpp, the z-score was 0.216 (active).
In the case of GGUCGACUUAAGAUAAUAATT against Itgb6, the z-score is reported as 1.94 (active).
With GGCAUCUUCAAAUGACAUATT against Cic the z-score was 2.45 (active).
For GCAGCUCCAAAUCCUGUUCTT against Asb16, the z-score was -1.78 (active).
In the case of “GGGUUUAAUCAUGAUAGAATT against E130014J05Rik”, the z-score is reported as 3.95 (active).
With CCCAUGUUCGAUGGGAAAGTT against Adprt1 the z-score was 0.293 (active).
For GGGAAAAUGCUUUGUUGGATT against Rqcd1, the z-score was 1.97 (active).
For GGUCCUCUAAAGAAUAAAGTT against Ela3b, the z-score was 0.513 (active).
With GGAAGUUUCUGAAUGCUGUTT against Klrd1 the z-score was 2.01 (active).
With GGUUGACAUCGACCAAUCATT against Klhl1 the z-score was 1.3 (active).
For CCAAACUUACAAAUAUGCGTT against Sgpp1, the z-score was 3.3 (active).

— PubChem BioAssay AID1347423 (Functional Genomics Laboratory (NCATS/FGL), 2020)
